Source: ChEMBL document CHEMBL3988442, “University of Dundee, Small-Polar-MMV Screening Library” (2021)
The whole screen tested about 48,000 compounds, of which about 13,000 (27%) showed an effect of 50% or more. The list shows a part of the results.

tested on: Wolbachia pipientis; assay: Anti-Wolbachia Cell-Based Screen; assay type: functional; parameters: scale not given: in the data most compounds retested in dose-response had high values; settings: 5 µM

SMILES | Percent Effect [%]
COc1ccc(CC(C)(O)CNC(=O)c2cccs2)cc1 (centres undefined) | 9.514
COc1ccc(CNCC2CCN(CC(C)O)CC2)c2ccccc12 (centres undefined) | -9.036
N#Cc1c(Cl)nsc1N1CCN(CC2CC2)CC1 | 5.491
CN(CCOc1ccc(Br)cc1)Cc1cscn1 | -4.62
CN1Cc2[nH]nc(COCC3CC3)c2C1.O=C(O)C(F)(F)F.O=C(O)C(F)(F)F | -7.545
Cc1cc(CNc2ccc3nc(C)sc3c2)no1 | 5.343
Cc1ccc2c(n1)N(CCN(C)C)CCN(C(=O)N1CCOCC1)C2 | -2.22
CCCS(=O)(=O)NCc1cccnc1Oc1ccc(C)nc1 | -8.382
Cc1nc2cc(C(=O)N3C[C@@H](C(=O)O)[C@H](C4CC4)C3)ccc2[nH]1 | -4.344
CC(C)(NC(=O)NCc1cccc(Br)c1)C(=O)O | 23.95
O[C@H]1COCCN(Cc2cccc3c2OCO3)C1 | -4.774
CCOc1ccc2ccccc2c1CNCC1CCNCC1.Cl.Cl | 8.229
O=C(O)C(F)(F)F.O=C(O)C(F)(F)F.O=C1COC2(COCCN(Cc3cccnc3)C2)CN1c1ccccc1 (centres undefined) | -10.32
CN1CCCc2cc(CNC(=O)c3ccc(-n4cnnc4)cc3)ccc21 | 119.3
CCC(=O)N1CCN(c2cc(-n3cnc(C)c3C)nc(C)n2)CC1 | -0.8212
CCN(C(=O)C1=NN(c2ccccc2)C(=O)CN1)c1ccccc1 | 14.38
Cc1ccc(CN2C[C@H](OCCN(C)C)[C@H]3OCCC[C@H]32)o1.O=C(O)C(F)(F)F.O=C(O)C(F)(F)F | 11.84
Cc1nc(CN2CC(CO)Oc3ccccc32)sc1C (centres undefined) | -1.227
Cc1ccc(-c2cnnc(NCC3(N4CCOCC4)CCCC3)n2)o1 | 10.34
Cc1ccc(C(NC(=O)CC2CCN(C(C)C)CC2)C(=O)O)cc1 (centres undefined) | -11.69
CN(C)C(=O)C1CCCN1c1ncnc2ccsc12 (centres undefined) | 11.36
O=C(NCC1CCOC1)c1csc(-c2ccc(Cl)cc2)n1 (centres undefined) | 107.7
COCCCc1nc(-c2ccc(S(=O)(=O)N3CCCC3)cc2)cs1 | 23.72
COCCN(C)C[C@@H]1CN(C(=O)c2ccc(=O)n(C)c2)C[C@@H]1CO | 59.39

SMILES | Percent Effect [%]
Cc1nc(CN2CCC(CNC(=O)C3(C#N)CCCC3)CC2)oc1C | -2.689
CCOc1cc(CNC(=O)NC2CC=CC2)ccc1OC(F)F | -3.557
COCCC(=O)N(CCC#N)c1ccc2c(c1)OCCO2 | 95.73
O=C(Cn1nc(-c2ccc(F)cc2)oc1=O)NCC1CCCO1 (centres undefined) | -3.643
CC(NC(=O)Nc1cnn(CC(N)=O)c1)c1ccc(Cl)s1 (centres undefined) | 9.25
CC(C)OCCCNC(=O)[C@@]12CNC[C@@H]1CN(S(C)(=O)=O)C2 | 4.002
COc1ccnc(N2CCN(C(=O)c3cnc(C4CC4)s3)CC2)n1 | -14.05
CCc1csc(CNC2CCN(Cc3ccccc3)C2)n1 (centres undefined) | -41.87
Cc1ccc(-c2csc(-c3cccc(C(=O)O)c3)n2)cc1 | -9.33
C[C@@H]1CN(Cc2cc(C(F)(F)F)ccc2F)CC[C@@]1(O)C1CC1 | 18.84
COc1cc(-c2nc3c([nH]2)CCCNC3=O)cc(OC)c1OC | 91
CC(C)CNC(=O)CNC(=O)NCC(O)c1ccc2ccccc2c1 (centres undefined) | 1.707
Cn1cc(CNC(=O)c2cc3c(s2)CCCCC3)cn1 | -22.89
Cc1cnc(C(=O)N2CCc3ncnc(C)c3CC2)cn1 | -11.83
CC(C)COC[C@@H]1CC[C@H]2[C@H](CCN2C(=O)c2ccncc2F)O1.O=C(O)C(F)(F)F | 105.1
CCCc1nn(C2CCN(C3CC3)C2=O)c(=O)o1 (centres undefined) | -0.5192
O=c1[nH]cc(N2CCCCC2)c(=O)[nH]1 | 67.95
Cc1nc(-c2ccsc2)sc1C(=O)N1CCn2c(C)nnc2C1 | -8.635
CCc1nccn1CC(=O)N1CCN(C2CCc3ccccc3C2)CC1 (centres undefined) | -21
Cc1nnc(N2CCCC2)c(C(N)=O)c1C | -23.35
Cn1cc(C(=O)N[C@H]2CN(S(C)(=O)=O)[C@@H]3CCCO[C@H]23)cn1 | 0.3212
CCN1CCCC1CN(Cc1cc[nH]n1)CC1CCN(CCOC)CC1 (centres undefined) | -0.05242
CN(C)C(=O)c1cc2c(s1)CCN(C(=O)CCCN1CCCCC1)C2 | -52.48
CCCS(=O)(=O)NCc1cccnc1OCC | -4.428

SMILES | Percent Effect [%]
Cc1ccc(C2(CN3CCN(Cc4cn(C)nc4C)CC3)CC2)cc1.Cl | 115.4
CCOC(=O)N1CCN(c2nc(CCN)nc3sc(C)c(C)c23)CC1 | -2.539
Cc1ccc(S(=O)(=O)NCCCN2CCC(O)CC2)cc1Cl | 11.47
CC(C)(C)Nc1c(C2CCN(C(=O)C(C)(C)C)CC2)nc2ccccn12 | 124.8
Cc1ncccc1NC(=O)c1nc2c(n1C)CCN(C(=O)C1CC1)C2 | 102
CC(=O)c1cc(CN2CCCC2c2nc3ccc(C)cc3[nH]2)cs1 (centres undefined) | -31.75
COc1ncccc1C(=O)N1CC(c2nc(-c3ccco3)no2)C1 | 8.085
CN(CCCc1cnn(C)c1)C(=O)C1COc2ccccc2C1 (centres undefined) | -12.29
Cc1nn(C)c(N(C)C)c1CNCCNS(C)(=O)=O | -8.307
Cc1cccc(CO[C@@H]2CC[C@H]3[C@H]2OCCN3Cc2cc(C)on2)n1.O=C(O)C(F)(F)F.O=C(O)C(F)(F)F | -3.201
Cc1nnc(CN(Cc2ccccc2Cl)C2CCCC2)o1 | -12.06
O=C(NCc1ccco1)[C@@]12CCO[C@@H]1CCN(CCN1CCCC1)C2 | -0.5732
Cc1nnc(N2CCOC(C)(C(=O)N(C)C)C2)c2ccccc12 (centres undefined) | 78.63
COC(=O)c1cccc(CN(C)C(C)c2ccccn2)c1 (centres undefined) | 109
CCOc1ccc(Oc2cc(CN)ccn2)cc1 | 101.1
COc1ccc(CN(C)[C@@H]2CN(S(=O)(=O)C(C)C)C[C@H]2O)cc1 | 105.6
CCN1CCC(N2CCN(c3cc(-c4nc(C)no4)ccn3)CC2)CC1 | 10.41
CC(C)(C)NC(=O)C1CSCN1S(=O)(=O)c1ccccc1S(C)(=O)=O (centres undefined) | 4.107
O=C(Cc1ccc(S(=O)(=O)C(F)F)cc1)N1CCCC1 | -6.682
CC1(C(=O)N2CCOCC2)CN(Cc2ncc[nH]2)CCO1 (centres undefined) | 90.74
CCCc1nccn1-c1cccc(C(C)O)c1 (centres undefined) | 0.8056
CN(Cc1ccco1)C(=O)CN1CCN(C)c2ccccc2C1 | -2.251
CC(=O)N1CCCC1c1nc(N(C)C)ncc1-c1ccccc1 (centres undefined) | 120.4
Clc1ccc(C2NCCc3cc4c(cc32)OCCO4)cc1 (centres undefined) | 60.9

SMILES | Percent Effect [%]
CC(C)CN1CCCn2nc(CNC(=O)c3cccnc3O)cc2C1 | -4.035
CCc1noc(C)c1C(=O)N1CCC(c2[nH]ncc2S(C)(=O)=O)C1 (centres undefined) | 111.9
Cc1cc(CN(C)C2CCCN(Cc3noc(C4CC4)n3)C2)no1 (centres undefined) | 1.987
CNCC(=O)N1CCCC1c1n[nH]cc1-c1ccccc1F.Cl (centres undefined) | 165.9
COC(=O)N1CCCCC1C(=O)N1CCC(c2ccncc2)CC1 (centres undefined) | -8.744
Cc1cccc(CN2CCc3cc(C(=O)O)c(N(C)C)nc3CC2)n1.O=C(O)C(F)(F)F.O=C(O)C(F)(F)F | 105.7
Cc1n[nH]c(C2CN(C(=O)c3coc(Br)c3)CCO2)n1 (centres undefined) | -34.21
Cc1cccc(N2CCOCC3(C2)CN(c2ccccc2)C(=O)CO3)n1.O=C(O)C(F)(F)F (centres undefined) | 109.1
Cn1c(C(=O)NC2CCCC2)nc2c1CCN(Cc1ccccc1)C2 | 4.267
Cc1cc2cc(C(=O)N3C[C@H](O)[C@]4(CCCO4)C3)ccc2o1 | 113.6
Cc1ccc(C(=O)N(C)S(C)(=O)=O)cc1Cl | -6.894
CC(C)CNC(=O)c1cc2c(s1)CCN2Cc1cccnc1 | -6.846
CCOCCCNc1nc(CS(=O)(=O)c2ccccc2)cs1 | -0.3734
Cn1c2c(c(=O)n1C)CN(C(=O)c1ccncc1F)CCC2 | 104.3
CCc1noc(CN(C)Cc2ccc(N3CCCCC3)cc2)n1 | 6.491
Cc1ccc(CN2C[C@H]3C(=O)N(CC4CC4)C[C@@]3(C(=O)O)C2)c(F)c1F | 26.68
Cc1nc(C)n(CC2CCCN(CCCOc3ccccc3)C2)n1 (centres undefined) | -19.22
Cc1noc(C)c1CN1CCC2(CC1)CC(Oc1cccnc1)CO2.O=C(O)C(F)(F)F (centres undefined) | 0.1924
O=C(O)C(F)(F)F.O=C1N(Cc2cccnc2)CCC12CCCN(c1ncc(F)cn1)C2 (centres undefined) | 109.4
Cc1cccc(COC[C@@H]2CC[C@H]3[C@H](CCN3Cc3ccco3)O2)n1.O=C(O)C(F)(F)F.O=C(O)C(F)(F)F | -8.217
Cc1ccc(OC2(C(=O)N(C)Cc3ccoc3)CCNCC2)cc1 | -12.66
O=C(Cc1cccc(F)c1)NCCNS(=O)(=O)C1CCCC1 | 103.6
